Experimental data published in the supplement of paper PMC8975748.
Counter-ions that a name gives are not always drawn. ± gives the standard deviation of the averaged measurements.

Experiments:
[1] = test system: Saccharomyces cerevisiae BY4741 SeMeCo community; experiment: mean cell size (pixel area) (pixels); higher = larger cells; details: 10 µM; 24 h; SM minimal medium
Summary of the method: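 Mean cell pixel area per well was determined by automated confocal microscopy with Harmony analysis of paraformaldehyde-fixed cells. The cells, a Saccharomyces cerevisiae BY4741 community of four plasmids that each complement one auxotrophy and carry a fluorescent marker, were incubated for 24 h with drug at a final 10 µM in SM medium in 384-well plates. Numbers are averaged over 3 replicates. Same SeMeCo high-content imaging drug screen: Selleck FDA-approved drugs at 10 µM, 24 h in SM medium, 384-well plates, 3 replicates.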

[2] = test system: Saccharomyces cerevisiae BY4741 SeMeCo community; experiment: z-score of prototroph abundance vs DMSO median; higher = larger share of this subpopulation than in DMSO controls; details: 10 µM; 24 h; SM minimal medium; subpopulation (auxotrophy): Prototroph
Summary of the method: (§1)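 Subpopulation abundance was reported as a z-score against the median of vehicle wells. The Saccharomyces cerevisiae BY4741 community, carrying four plasmids that each restored one auxotrophy and encoded a distinct fluorescent protein, was grown 24 h in minimal SM medium in 384-well plates holding library drugs at 10 µM final. Cells were paraformaldehyde-fixed and imaged by automated confocal microscopy, with single-auxotroph fluorescent strains used for thresholds and autofluorescence correction.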

[3] = test system: Saccharomyces cerevisiae BY4741 SeMeCo community; experiment: z-score of subpopulation abundance vs DMSO median, subpopulation auxotrophic for U; higher = larger share of this subpopulation than in DMSO controls; details: 10 µM; 24 h; SM minimal medium; subpopulation (auxotrophy): U
Summary of the method: as §1

[4] = test system: Saccharomyces cerevisiae BY4741 SeMeCo community; experiment: z-score of subpopulation abundance vs DMSO median, subpopulation auxotrophic for H; higher = larger share of this subpopulation than in DMSO controls; details: 10 µM; 24 h; SM minimal medium; subpopulation (auxotrophy): H
Summary of the method: as §1

[5] = test system: Saccharomyces cerevisiae BY4741 SeMeCo community; experiment: z-score of subpopulation abundance vs DMSO median, subpopulation auxotrophic for LU; higher = larger share of this subpopulation than in DMSO controls; details: 10 µM; 24 h; SM minimal medium; subpopulation (auxotrophy): LU
Summary of the method: as §1

[6] = test system: Saccharomyces cerevisiae BY4741 SeMeCo community; experiment: z-score of subpopulation abundance vs DMSO median, subpopulation auxotrophic for LM; higher = larger share of this subpopulation than in DMSO controls; details: 10 µM; 24 h; SM minimal medium; subpopulation (auxotrophy): LM
Summary of the method: as §1

[7] = test system: Saccharomyces cerevisiae BY4741 SeMeCo community; experiment: z-score of subpopulation abundance vs DMSO median, subpopulation auxotrophic for HM; higher = larger share of this subpopulation than in DMSO controls; details: 10 µM; 24 h; SM minimal medium; subpopulation (auxotrophy): HM
Summary of the method: as §1

[8] = test system: Saccharomyces cerevisiae BY4741 SeMeCo community; experiment: z-score of subpopulation abundance vs DMSO median, subpopulation auxotrophic for HU; higher = larger share of this subpopulation than in DMSO controls; details: 10 µM; 24 h; SM minimal medium; subpopulation (auxotrophy): HU
Summary of the method: as §1

[9] = test system: Saccharomyces cerevisiae BY4741 SeMeCo community; experiment: z-score of subpopulation abundance vs DMSO median, subpopulation auxotrophic for UM; higher = larger share of this subpopulation than in DMSO controls; details: 10 µM; 24 h; SM minimal medium; subpopulation (auxotrophy): UM
Summary of the method: as §1

[10] = test system: Saccharomyces cerevisiae BY4741 SeMeCo community; experiment: z-score of subpopulation abundance vs DMSO median, subpopulation auxotrophic for HL; higher = larger share of this subpopulation than in DMSO controls; details: 10 µM; 24 h; SM minimal medium; subpopulation (auxotrophy): HL
Summary of the method: as §1

[11] = test system: Saccharomyces cerevisiae BY4741 SeMeCo community; experiment: z-score of subpopulation abundance vs DMSO median, subpopulation auxotrophic for HLU; higher = larger share of this subpopulation than in DMSO controls; details: 10 µM; 24 h; SM minimal medium; subpopulation (auxotrophy): HLU
Summary of the method: as §1

[12] = test system: Saccharomyces cerevisiae BY4741 SeMeCo community; experiment: z-score of subpopulation abundance vs DMSO median, subpopulation auxotrophic for HLM; higher = larger share of this subpopulation than in DMSO controls; details: 10 µM; 24 h; SM minimal medium; subpopulation (auxotrophy): HLM
Summary of the method: as §1

[13] = test system: Saccharomyces cerevisiae BY4741 SeMeCo community; experiment: z-score of subpopulation abundance vs DMSO median, subpopulation auxotrophic for HUM; higher = larger share of this subpopulation than in DMSO controls; details: 10 µM; 24 h; SM minimal medium; subpopulation (auxotrophy): HUM
Summary of the method: as §1

[14] = test system: Saccharomyces cerevisiae BY4741 SeMeCo community; experiment: z-score of subpopulation abundance vs DMSO median, subpopulation auxotrophic for LUM; higher = larger share of this subpopulation than in DMSO controls; details: 10 µM; 24 h; SM minimal medium; subpopulation (auxotrophy): LUM
Summary of the method: as §1

[15] = test system: Saccharomyces cerevisiae BY4741 SeMeCo community; experiment: z-score of subpopulation abundance vs DMSO median, subpopulation auxotrophic for HLUM; higher = larger share of this subpopulation than in DMSO controls; details: 10 µM; 24 h; SM minimal medium; subpopulation (auxotrophy): HLUM
Summary of the method: as §1

[16] = test system: Saccharomyces cerevisiae BY4741 SeMeCo community; experiment: z-score of subpopulation abundance vs DMSO median, subpopulation auxotrophic for L; higher = larger share of this subpopulation than in DMSO controls; details: 10 µM; 24 h; SM minimal medium; subpopulation (auxotrophy): L
Summary of the method: as §1

| SMILES | mean cell size [1] | z-score of prototroph abundance [2] | z-score of subpopulation abundance [3] | z-score of subpopulation abundance [4] | z-score of subpopulation abundance [5] | z-score of subpopulation abundance [6] | z-score of subpopulation abundance [7] | z-score of subpopulation abundance [8] | z-score of subpopulation abundance [9] | z-score of subpopulation abundance [10] | z-score of subpopulation abundance [11] | z-score of subpopulation abundance [12] | z-score of subpopulation abundance [13] | z-score of subpopulation abundance [14] | z-score of subpopulation abundance [15] | z-score of subpopulation abundance [16] |
| --- | --- | --- | --- | --- | --- | --- | --- | --- | --- | --- | --- | --- | --- | --- | --- | --- |
| CC(=O)N[C@H]1[C@H]([C@H](O)[C@H](O)CO)OC(C(=O)O)=C[C@@H]1NC(=N)N [Zanamivir] | 11.9 ± 0.17 | -0.31 | -1.03 | 0.63 | -0.15 | 1.52 | 0.87 | -0.41 | -0.2 | 1.66 | 0.56 | 0.19 | 0.23 | 0.82 | 0.38 |  |
| CCCCCCCCCC(=O)N[C@@H](Cc1c[nH]c2ccccc12)C(=O)N[C@H](CC(N)=O)C(=O)N[C@@H](CC(=O)O)C(=O)N[C@@H]1C(=O)NCC(=O)N[C@@H](CCCN)C(=O)N[C@@H](CC(=O)O)C(=O)N[C@H](C)C(=O)N[C@@H](CC(=O)O)C(=O)NCC(=O)N[C@H](CO)C(=O)N[C@@H]([C@H](C)CC(=O)O)C(=O)N[C@@H](CC(=O)c2ccccc2N)C(=O)O[C@@H]1C [Daptomycin] | 12.2 ± 0.16 | -0.94 | -1.42 | 1.36 | -0.76 | 1.51 | 1.93 | 0.29 | -0.81 | 2.68 | 1.3 | 0.48 | 0.77 | 1.02 | -0.99 |  |
| C[C@H]1COc2c(C3(N)CC3)c(F)cc3c(=O)c(C(=O)O)cn1c23 [Pazufloxacin mesylate] | 12.5 ± 0.28 | -0.35 | 0.53 | 0.02 |  | -0.18 | -0.36 | 0.48 | -0.02 | -0.07 | 1.38 | -0.08 | -0.08 | -0.3 | 0.08 | 0.31 |
| CC1(C)S[C@@H]2[C@H](NC(=O)[C@H](N)c3ccc(O)cc3)C(=O)N2[C@H]1C(=O)O [Amoxicillin Sodium] | 12.5 ± 0.31 | 0.37 | -0.06 | -0.8 | -0.7 | -1.17 |  | -0.71 |  | -1.14 | -0.65 |  | -0.13 | -0.05 | -0.2 | -0.33 |
| CC1(C)S[C@@H]2[C@H](NC(=O)[C@H](N)c3ccccc3)C(=O)N2[C@H]1C(=O)O [Ampicillin Trihydrate] | 12.4 ± 0.33 |  | -0.13 | 0.41 | -0.05 | 0.29 | -0.06 | -0.36 | -0.18 | -0.3 | -0.22 |  | 0.13 |  | -0.25 | 0.35 |
| C[N+](C)(C)CCO.[Cl-] [Choline Chloride] | 12 ± 0.25 | 0.21 | 0.8 | -0.8 | 0.54 | -0.75 | -1.2 | -0.41 | 0.32 | -0.62 | -0.27 |  |  | 0.75 |  | -0.08 |
| Cc1cc(-n2c(=O)[nH]c(=O)n(C)c2=O)ccc1Oc1ccc(SC(F)(F)F)cc1 [Toltrazuril] | 12.53 ± 0.12 | 0.02 | -0.51 | 0.2 | -0.65 | -0.18 |  | 0.29 | -0.14 | 0.24 | 0 | -0.31 | -0.45 | -0.13 | 0.28 |  |
| CCCN1CCCC[C@H]1C(=O)Nc1c(C)cccc1C [Ropivacaine] | 12.24 ± 0.031 | 0.72 | -0.73 | -0.64 | -1.21 | 0.11 | -0.51 | -0.86 | -0.14 | -0.66 | -0.32 | -0.22 | -0.48 | -0.83 | -0.55 |  |
| C[C@H]1c2cccc(O)c2C(O)=C2C(=O)[C@]3(O)C(O)=C(C(N)=O)C(=O)[C@@H](N(C)C)[C@@H]3[C@@H](O)[C@@H]21 [Doxycycline monohydrate] |  | 0.75 | -0.54 | 0.17 | -0.41 | 0 | -1.15 | -1.42 | -1.13 | -0.19 | -0.54 | 0.18 | -0.92 | 0.2 | 0.42 | 0.54 |
| Nc1nc(/C(=C/CC(=O)O)C(=O)N[C@@H]2C(=O)N3C(C(=O)O)=CCS[C@H]23)cs1 [Ceftibuten dihydrate] | 12.6 ± 0.21 | 0.52 |  | -0.33 | -0.12 | 0.1 |  | -0.31 | -0.49 | -0.1 | -0.13 | 0.65 |  | 0.4 | 0.51 | 0.22 |
| CN1C(C(=O)Nc2ccccn2)=C(O)c2ccccc2S1(=O)=O [Piroxicam] | 12.79 ± 0.11 | 1.29 | -0.17 | -0.62 | -0.71 | -1.45 | -0.94 |  | -0.3 |  | -1.14 | -0.68 | -0.89 | -1.33 | -0.92 |  |
| CCCc1nc(C)c2c(=O)nc(-c3cc(S(=O)(=O)N4CCN(CC)CC4)ccc3OCC)[nH]n12 [Vardenafil HCl Trihydrate] | 12.53 ± 0.092 |  | 1.19 | 0.41 | 0.67 | -1.19 | 0.87 | 1.92 | 0.56 |  | 0.57 |  | 0.81 | -0.24 | 0.24 | 0.04 |
| NC(=O)c1cn(Cc2c(F)cccc2F)nn1 [Rufinamide] | 12.2 ± 0.16 |  | -0.6 | 0.5 | 0.45 |  |  | -0.24 | -0.01 | 0.55 | 0.55 | 0.38 | 0.45 | 0.43 |  |  |
| CC(=O)[C@@]1(O)CC[C@H]2[C@@H]3C[C@H](C)C4=CC(=O)CC[C@]4(C)[C@H]3CC[C@@]21C [Medroxyprogesterone] |  | -0.12 | 0.2 | -0.26 | 0.44 |  |  | 0.01 | -0.35 | 0.3 | 1.06 |  | -0.08 | 0.93 | 0.34 |  |
| CCCCOc1ccc(C(=O)CCN2CCCCC2)cc1 [Dyclonine HCl] | 12.2 ± 0.23 |  | -0.57 | -0.1 |  | 0.14 | -0.09 |  |  | -0.74 | -0.26 |  | 0.17 |  | -0.65 | 0.13 |
| O=C1NC(=O)C(c2ccccc2)(c2ccccc2)N1 [Phenytoin] | 12.39 ± 0.12 | -0.03 | 0.51 | -0.22 |  | 0.5 | -0.81 | -0.49 | 0.49 | -0.93 | -0.45 | -0.09 |  | 0.38 |  | -0.25 |
